Results on 20 compounds are retold here after article PMC7826789 (International Journal of Molecular Sciences, 2021).

Among the test systems are ERN1; FER; FES; FGFR1; FGFR2; FGFR3(G697C).
Holding throughout (details): Compound Concentration (nM):1000
A further test concerns T1, ERK4.
T1 construct: gene MAPK4

In a further test the test system is T2, ERK5.
T2 construct: gene MAPK7

The test system of another test is T3, ERK8.
T3 construct: gene MAPK15

The next test relates to T4, FAK.
T4 construct: gene PTK2
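Further: KINOMEscan scanMAX binding as percent activity remaining versus control; lower means stronger binding.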

As for `CN(C)CCNC(=O)Nc1ccc(N(C)c2ccnc(Nc3ccc(CS(C)(=O)=O)cc3)n2)cc1.Cl` [GW830900A], the “Percent Control” value in the test with ERK4 is on record as 93%; with ERK5, 100%; with ERK8, 78%; with ERN1 it was 72%; in the test on FAK, 49%; in the test with FER, 100%. The “Percent Control” value is 100% in the test on FES, 100% with FGFR1, 94% with FGFR2 and 100% in the test on FGFR3(G697C).
For `Cl.c1ccc(Cc2nc3ccc(Nc4ncnc5ccccc45)cc3[nH]2)cc1` [GR269666A], the “Percent Control” value in the test with ERK4 is reported as 100%; in the test with ERK5, 100%; with ERK8, 92%; in the test with ERN1, 93%; with FAK it was 100%; in the test on FER, 88%. Moreover, the “Percent Control” value with FES, in the test with FGFR1, in the test with FGFR2 and in the test on FGFR3(G697C) was 100% each time.
As to `C[C@@H](Oc1cc(-n2cnc3ccc(OC4CCN(C)CC4)cc32)sc1C(N)=O)c1ccccc1Cl` [GSK579289A], the “Percent Control” value is 98% in the test on ERK4; 96% in the test on ERK5; 100% with ERK8; 55% in the test with ERN1; 50% in the test on FAK; 100% with FER. Besides, the “Percent Control” value in the test on FES is 85%; in the test on FGFR1, 67%; in the test with FGFR2 it was 89%; in the test with FGFR3(G697C) it was 61%.
With `Cc1cc(O)cc(C)c1/C=C/c1cncc(C(N)=O)c1` [GW435821X], the “Percent Control” value was found to be 100% with ERK4; 100% in the test with ERK5; 100% with ERK8; 82% in the test with ERN1; 100% in the test on FAK; 98% in the test on FER. Also, the “Percent Control” value was 100% with FES, 92% with FGFR1, 100% in the test on FGFR2 and 100% in the test with FGFR3(G697C).
Regarding `COc1cc2ncnc(Nc3ccc4c(cnn4Cc4ccccc4)c3)c2cc1OC.Cl` [GW282449A], the “Percent Control” value with ERK4 was determined as 100%; in the test with ERK5, 100%; in the test with ERK8, 100%; in the test with ERN1, 96%; in the test on FAK, 100%; in the test with FER it was 100%. Further, the “Percent Control” value in the test on FES, with FGFR1, in the test on FGFR2 and in the test on FGFR3(G697C) was 100% throughout.
Regarding `NS(=O)(=O)c1ccc(Nc2ncc(-c3ccccc3)o2)cc1` [GW572399X], the “Percent Control” value with ERK4 stood at 100%; with ERK5, 100%; with ERK8, 28%; in the test with ERN1, 100%; with FAK, 100%; with FER, 100%. The “Percent Control” value with FES, in the test with FGFR1, with FGFR2 and with FGFR3(G697C) was 100% each time.
As to `CCn1c(-c2nonc2N)nc2c(C#CC(C)(C)O)nc(OCCNC)cc21.Cl` [GSK949675], the “Percent Control” value in the test on ERK4, in the test on ERK5, with ERK8, with ERN1, in the test on FAK and in the test on FER was 100% throughout. Besides, the “Percent Control” value with FES, in the test with FGFR1, in the test on FGFR2 and in the test on FGFR3(G697C) was 100% in each case.
`COc1ccc2c(-c3ccnc(Nc4cccc(OC(F)(F)F)c4)n3)cnn2n1` [GW810372X]: the “Percent Control” value with ERK4 came to 100%; with ERK5, 100%; in the test on ERK8, 3.6%; in the test on ERN1 it was 100%; with FAK it was 100%; in the test on FER it was 100%. The “Percent Control” value in the test with FES was 100%; with FGFR1, 91%; in the test on FGFR2, 100%; in the test on FGFR3(G697C), 75%.
Take `COc1cccc(-n2ncc3c(N/N=C/c4ccncc4)ncnc32)c1` [GW784752X]: the “Percent Control” value in the test with ERK4 was 58%; in the test with ERK5, 100%; with ERK8 it was 17%; with ERN1, 72%; in the test on FAK, 100%; with FER, 100%. Moreover, the “Percent Control” value was 100% in the test on FES, 87% in the test on FGFR1, 100% in the test with FGFR2 and 92% in the test on FGFR3(G697C).
`COc1cc(C=NNc2ncnc3c2cnn3-c2ccccc2)ccc1O` [GW513184X]: the “Percent Control” value in the test with ERK4 is given as 37%; in the test with ERK5, 100%; in the test on ERK8, 22%; with ERN1 it was 100%; with FAK, 100%; in the test on FER, 100%. Also, the “Percent Control” value in the test with FES, in the test with FGFR1, with FGFR2 and in the test with FGFR3(G697C) was 100% throughout.
On to `COc1cc(/C=N/Nc2ncnc3[nH]ncc23)ccc1O` [GW578748X], for which the “Percent Control” value was determined as 72% in the test with ERK4; 100% in the test with ERK5; 93% with ERK8; 53% with ERN1; 100% in the test with FAK; 100% with FER. Further, the “Percent Control” value is 100% with FES, 81% in the test on FGFR1, 100% in the test with FGFR2 and 88% in the test on FGFR3(G697C).
`COc1ccc(COc2ccc(Cc3cnc(N)nc3N)cc2OC)cc1` [GW632580X]: the “Percent Control” value in the test on ERK4 is 100%; in the test with ERK5, 100%; with ERK8, 100%; with ERN1, 88%; with FAK it was 100%; in the test on FER, 81%. Also, the “Percent Control” value in the test on FES was 82%; with FGFR1, 67%; in the test with FGFR2, 99%; with FGFR3(G697C), 89%.
`NS(=O)(=O)c1ccc(N/N=C2\C(=O)Nc3ccc(-c4cnco4)cc32)cc1` [GW276655]: the “Percent Control” value in the test on ERK4 was 100%; in the test with ERK5, 98%; in the test on ERK8 it was 23%; with ERN1, 89%; in the test on FAK, 68%; with FER it was 91%. The “Percent Control” value in the test with FES was 86%; in the test with FGFR1 it was 85%; with FGFR2 it was 100%; with FGFR3(G697C) it was 78%.
Turning to `COc1cccc(-c2c[nH]c3c(N/N=C/c4ccncc4)ncnc23)c1` [GW814408X], the “Percent Control” value turned out to be 8.3% in the test on ERK4; 100% in the test with ERK5; 2% with ERK8; 100% in the test with ERN1; 100% with FAK; 100% in the test on FER. Also, the “Percent Control” value in the test on FES, in the test on FGFR1, in the test on FGFR2 and with FGFR3(G697C) was 100% each time.
As to `COc1cc(C)c(N(C)C(=O)CN(C)C)cc1Nc1nc(Nc2cccc(F)c2C(N)=O)c2cc[nH]c2n1` [GSK2219385], the “Percent Control” value with ERK4 amounted to 92%; with ERK5 it was 100%; in the test on ERK8, 95%; in the test on ERN1, 100%; with FAK it was 100%; in the test with FER, 91%. The “Percent Control” value is 97% with FES, 100% in the test with FGFR1, 82% in the test with FGFR2 and 88% in the test on FGFR3(G697C).
As to `CC1=C(C(=O)Nc2ccc3[nH]ncc3c2)C(c2ccc3ccccc3c2)CC(=O)N1` (centres unmarked) [GSK270822A], the “Percent Control” value is recorded as 100% in the test with ERK4; 100% in the test with ERK5; 100% in the test on ERK8; 78% with ERN1; 100% with FAK; 77% in the test with FER. The “Percent Control” value in the test on FES was 84%; in the test on FGFR1, 72%; with FGFR2, 66%; in the test on FGFR3(G697C) it was 78%.
For `CCc1ccc(Oc2nccc(-c3c(-c4ccc(F)cc4)ncn3C3CCNCC3)n2)cc1` [SB-242719], the “Percent Control” value in the test on ERK4 came out at 100%; in the test on ERK5, 100%; in the test on ERK8, 100%; in the test with ERN1, 75%; in the test with FAK, 100%; with FER it was 67%. Moreover, the “Percent Control” value with FES is 97%; in the test with FGFR1, 100%; with FGFR2 it was 100%; in the test on FGFR3(G697C) it was 91%.
For `COc1ccc2[nH]c3c4[nH]c5ccc(OC)cc5c4c4c(c3c2c1)C(=O)NC4=O` [GW296115X], the “Percent Control” value in the test with ERK4 was 74%; in the test with ERK5, 69%; in the test with ERK8, 58%; with ERN1 it was 93%; in the test with FAK, 85%; in the test with FER, 58%. For the same compound, the “Percent Control” value was 86% in the test with FES, 100% with FGFR1, 88% in the test on FGFR2 and 100% with FGFR3(G697C).
`Cl.O=C(O[C@H]1CN[C@H](C#Cc2cc3ncnc(Nc4ccc5c(cnn5Cc5ccccc5)c4)c3s2)C1)N1CCOCC1` [GSK200398A]: the “Percent Control” value is 99% with ERK4; 89% in the test with ERK5; 90% in the test on ERK8; 88% with ERN1; 96% with FAK; 94% with FER. For the same compound, the “Percent Control” value was 95% in the test with FES, 100% in the test with FGFR1, 100% in the test with FGFR2 and 86% in the test with FGFR3(G697C).
For `COc1ccccc1-c1cc(/C=C2\C(=O)Nc3ncc(Br)cc32)cc(Br)c1O` [GW442130X], the “Percent Control” value in the test with ERK4 came out at 100%; with ERK5 it was 100%; in the test with ERK8, 100%; with ERN1 it was 100%; with FAK, 97%; in the test with FER, 100%. Further, the “Percent Control” value in the test on FES, in the test with FGFR1, with FGFR2 and in the test with FGFR3(G697C) was 100% in each case.
